We go through 97 compounds from PubChem BioAssay AID2796 (The Scripps Research Institute Molecular Screening Center, 2010).

Among all 320,000 compounds or so, about 8,000 (2.5%) were called active. Many of the other results were omitted from the sample, so actives are more common in it than they were. Unmarked numbers belong to inactive results. No stated cut-off is given here; in the data, active means activation above about 47%; inactive means the rest.

The assay deals with Aryl hydrocarbon receptor (Homo sapiens) (UniProt P35869). Kind of assay: AHR activators, primary screen, cell-based, luminescence, luciferase reporter, human (AID 2796).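 Further: 0% = vehicle wells and 100% = reference agonist.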 The following applies: AHR-responsive luciferase reporter cells, at 5 µM, stronger effect = higher value.
Aryl hydrocarbon receptor (Homo sapiens), sequence (P35869 whole entry, looked up): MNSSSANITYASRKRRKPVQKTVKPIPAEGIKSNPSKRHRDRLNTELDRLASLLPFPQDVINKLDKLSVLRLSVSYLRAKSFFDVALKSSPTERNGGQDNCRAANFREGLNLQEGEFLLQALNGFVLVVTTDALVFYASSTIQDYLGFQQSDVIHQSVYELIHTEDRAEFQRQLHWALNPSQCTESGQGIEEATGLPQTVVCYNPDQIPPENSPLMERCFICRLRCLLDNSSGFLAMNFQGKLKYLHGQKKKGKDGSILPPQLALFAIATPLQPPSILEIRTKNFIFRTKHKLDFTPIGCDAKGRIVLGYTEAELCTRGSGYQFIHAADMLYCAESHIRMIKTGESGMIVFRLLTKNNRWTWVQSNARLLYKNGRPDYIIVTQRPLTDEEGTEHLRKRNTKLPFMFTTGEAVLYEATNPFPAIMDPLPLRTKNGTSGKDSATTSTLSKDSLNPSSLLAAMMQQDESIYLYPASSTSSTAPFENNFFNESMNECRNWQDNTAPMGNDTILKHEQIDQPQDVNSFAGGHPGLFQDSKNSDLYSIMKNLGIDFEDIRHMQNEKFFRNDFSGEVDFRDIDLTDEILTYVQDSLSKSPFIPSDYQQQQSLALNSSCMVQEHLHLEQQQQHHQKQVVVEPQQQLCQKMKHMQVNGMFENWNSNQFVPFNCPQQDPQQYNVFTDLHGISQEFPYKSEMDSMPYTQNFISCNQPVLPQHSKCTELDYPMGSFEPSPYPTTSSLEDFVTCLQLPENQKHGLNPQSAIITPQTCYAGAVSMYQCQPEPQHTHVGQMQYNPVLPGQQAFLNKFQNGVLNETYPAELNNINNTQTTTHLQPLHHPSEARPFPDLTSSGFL
As to `O=C(N/N=C/c1ccco1)c1ccc(C(=O)N/N=C/c2ccco2)o1`, the activation was 86% (active).

As for `C[C@]12CC[C@H](O)CC1=CCC1C2CC[C@@]2(C)C1CC[C@@H]2NC(=O)CCC(=O)O` (some centres not stated), the activation is -0.38%.

In the case of `COc1ccc(C(=O)NC(=S)Nc2ccc(Cl)cn2)cc1OC`, the activation is 5.66%.

Consider `COc1cc(NC(=O)C2CCN(c3cnccn3)CC2)cc(OC)c1`, for which the activation was 5.78%.

For the compound `O=C(CCN1C(=O)[C@H]2CC=CC[C@H]2C1=O)NCc1nc(-c2ccccc2)no1`, the activation was 1.79%.

With `O=C(Nc1ccc(Cl)cn1)c1cnn2cccnc12`, the activation is 129% (active).

With `Cc1cccc(N=Nc2c(O)[nH]c3ccc(F)cc23)c1`, the activation is 93% (active).

Take `CCOC(=O)C1CCN(CC(=O)Nc2ccc(OC)c(S(=O)(=O)N3CCCCC3)c2)CC1`: the activation is -1.58%.

As to `[O-][n+]1c2c(nn1-c1ccc(Cl)c(Cl)c1)-c1nonc1CC2`, the activation was 78.5% (active).

As to `O=C(Cc1cccs1)Nc1cccc(-c2nc3ccccc3[nH]2)c1`, the activation is 75.8% (active).

`COc1cc(OC)cc(C(=O)NCCCn2ccnc2)c1`: the activation was 32.8%.

For `O=C(COc1ccccc1)Nc1cc2c3c(c1)CC(=O)N3CCC2`, the activation is 8.04%.

In the case of `COC(=O)c1ccc([C@@H](O)[C@H](C)C(=O)CC(=O)OC(C)(C)C)cc1`, the activation is 1.52%.

For `CC1CCc2c(nc3ncnn3c2Nc2ccc(OC(F)(F)F)cc2)C1` (configuration not stated), the activation was 12.3%.

Take `CCCCCCSc1ccc(-c2nc3ccc(Cl)cn3c2NCc2ccccc2)cc1`: the activation was 1.54%.

As to `COc1cc(NC(=O)c2cccs2)ccc1NC(=O)c1ccccc1Cl`, the activation is -11.1%.

In the case of `COc1ccc(NC(=O)c2oc3ccc(S(=O)(=O)N4CCOCC4)cc3c2C)cc1`, the activation was 10.4%.

For the compound `CCC(CO)Oc1cc(NC(=O)c2cccc3ccccc23)c2ncn(C(C)C)c2c1` (configuration not stated), the activation was 5.86%.

Turning to `CCC(=O)/C=C1\Sc2ccccc2N1CC`, the activation was 47.6% (active).

Turning to `O=C(O)c1ccccc1-c1ccccc1C(=O)Nc1ccccc1Br`, the activation was 0.17%.

In the case of `CCC1(C)Cc2c(sc3nc(SC)[nH]c(=O)c23)CO1` (configuration not stated), the activation is -2.64%.

With `CC(=O)C1=C(O)C(=O)N(c2ccc(Br)cc2)C1c1ccc([N+](=O)[O-])cc1` (configuration not stated), the activation is 62.3% (active).

In the case of `COc1ccccc1-c1nnc(NC(=O)c2cccc(N3C(=O)CCC3=O)c2)o1`, the activation was 33.9%.

For the compound `c1ccc(C2=Nc3cccc4cccc(c34)N2)cc1`, the activation was 19.3%.

`OC(COc1ccc(CN2CCSCC2)cc1)CN1CCCCC1` (configuration not stated): the activation was -1.38%.

For the compound `O=C(COC(=O)c1ccc(F)cc1)NCC1COc2ccccc2O1` (configuration not stated), the activation is -0.1%.

On to `CC(C)NC(=O)COCc1cc(-c2ccc3c(c2)OCO3)on1`, for which the activation is 14.2%.

In the case of `O=C(NCCCn1ccnc1)c1ccccc1F`, the activation is 12.6%.

Take `CC(Sc1nncn1C)C(=O)NCCC1=CCCCC1` (configuration not stated): the activation is -0.01%.

Turning to `CC(C)N(Cc1nc(-c2ccc3c(c2)OCO3)no1)CC1CCC(=O)N1` (configuration not stated), the activation is 16.6%.

As for `COc1ccc(C2NC(=O)c3ccccc3N2)cc1` (configuration not stated), the activation is 102% (active).

Take `NNC(=O)c1oc2nc(-c3ccccc3)cc(-c3ccco3)c2c1N`: the activation was 76.1% (active).

Consider `COc1cccc(OC)c1C(=O)Nc1sc2c(c1C(N)=O)CCCC2`, for which the activation is 49.1% (active).

For the compound `COc1ccc(Nc2nc(N)nc(CSC(=S)N3CCC(C)CC3)n2)cc1`, the activation was 25.5%.

With `Cc1ccc(NC(=O)C2CCC(C(C)(C)C)CC2)cc1S(=O)(=O)N1CCOCC1` (configuration not stated), the activation was 1.24%.

Take `O=C(NC(CC(=O)N1CCN(c2ccccc2)CC1)c1ccccc1)c1ccccc1Cl` (configuration not stated): the activation is -0.75%.

Take `Cc1nc(SCC(=O)NC2CCCCC2C)c(C#N)c(C)c1C` (configuration not stated): the activation was -1.86%.

Consider `Cc1cccc(C)c1NC(=O)CNC(=O)Cc1ccc(Br)cc1`, for which the activation is 5.24%.

As for `O=C1C(=O)N(c2ccccc2)c2ccccc21`, the activation is 0.42%.

In the case of `COC(=O)c1ccc(C(NC(=O)OCc2ccccc2)/C(C)=C/[C@@H](C)C(=O)NCc2ccc(OC)c(OC)c2)cc1` (some centres not stated), the activation is 6.4%.

On to `COC(=O)c1ccc(NC(=O)Nc2ccc(C)cc2)cc1`, for which the activation was 1.57%.

Regarding `CCc1cc(C(=O)OC)c(NC(=O)CC2Sc3ccc(C(F)(F)F)cc3NC2=O)s1` (configuration not stated), the activation was -1.22%.

Regarding `Cn1c(=O)c2c(ncn2CC(COCc2ccccc2Cl)OCc2ccccc2Cl)n(C)c1=O` (configuration not stated), the activation is 0.3%.

`CC(NS(=O)(=O)c1ccccc1)c1n[nH]c(=S)n1-c1ccccc1` (configuration not stated): the activation is 2.32%.

Regarding `c1ccc(-n2nnnc2-c2cccnc2)cc1`, the activation is 36.3%.

Regarding `COC(=O)c1c(C)oc2ccc(N(C(=O)Oc3ccccc3)S(=O)(=O)c3ccccc3)cc12`, the activation was -0.17%.

Regarding `O=S(=O)(O)Oc1c[nH]c2ccccc12`, the activation was 66.7% (active).

As for `O=C(CSc1nc2ccccc2[nH]1)Nc1nc(-c2ccccc2)c(-c2ccccc2)o1`, the activation is 5.78%.

On to `Cc1cc(C)nc(NC(=O)c2cccc([N+](=O)[O-])c2)c1`, for which the activation is 40.8%.

Turning to `CCOc1ccc(NS(=O)(=O)c2ccc(Cl)c(C(=O)N(C)Cc3cccnc3)c2)cc1`, the activation is -0.23%.

With `CCC(C)(C(=O)NC1CCCCC1)N(C)C(=O)c1ccc2c(c1)OCO2` (configuration not stated), the activation is -0.09%.

For `CC1CN(CC(=O)NC(C)c2ccccc2)CC(C)O1` (configuration not stated), the activation is -1.1%.

On to `O=C(CN1CCN(c2ccc(Cl)cc2)CC1)c1ccccc1`, for which the activation is 73.2% (active).

`Cc1cc2nc(-c3ccc(NC(=O)c4cccnc4)cc3)oc2cc1C`: the activation was -6.99%.

Take `COC(=O)C1=C(N)Oc2c(oc(CO)cc2=O)C1c1c(F)cccc1Cl` (configuration not stated): the activation was -0.25%.

As for `O=C(OCC(=O)N1CCN(c2ccccc2)CC1)c1ccc([N+](=O)[O-])s1`, the activation was 0.3%.

As to `O=C(CC1NCCNC1=O)Nc1ccc(Oc2ccccc2)cc1` (configuration not stated), the activation is 5.88%.

Regarding `COc1cc2[nH]c(=S)n(Cc3ccc(F)cc3)c(=O)c2cc1OC`, the activation is 0.4%.

For `Cc1cc(=O)oc2cc(OCC(=O)Nc3nnc(C4CC4)s3)ccc12`, the activation is 9.3%.

`CC(=O)Nn1cc2c(=O)n(C)c(=O)n(C)c2c1`: the activation is 1.7%.

For `O=C(CSc1nnc(-c2ccccc2O)o1)NC1CCCCC1`, the activation was -6.68%.

For the compound `CC(C)C(=O)Nc1c(C(=O)c2ccc(F)cc2)oc2ccccc12`, the activation is 132% (active).

Turning to `Cc1cccc(CS(=O)(=O)c2ncc(Cl)c(C(=O)Nc3ccc(F)cc3)n2)c1`, the activation is 27.3%.

For `CCC(C)(C)NC(=O)/C=C/c1cc(OC)c(OC)c(S(=O)(=O)N2CCc3ccccc32)c1`, the activation is 5.39%.

In the case of `CCc1ccc(-c2cc(C(=O)NN3CCN(C)CC3)c3ccccc3n2)cc1`, the activation is 30.5%.

As to `CN(c1ccc(OCC(=O)OCC(=O)Nc2cccc([N+](=O)[O-])c2)cc1)S(=O)(=O)c1ccc(F)cc1`, the activation was 2%.

On to `COc1ccc(C2Nc3ccccc3C(=O)N2c2ccc(F)cc2)cc1Cn1nnc2ccccc21` (configuration not stated), for which the activation is 4.17%.

For the compound `CC1CCCCC12NC(=O)N(CC(=O)N1CCN(c3ccccc3)CC1)C2=O` (configuration not stated), the activation is 0.1%.

Take `COc1cccc(OC)c1C(=O)Nc1ccc(Cc2ccncc2)cc1`: the activation is 15.6%.

Consider `CCC(c1nnnn1C1CCCC1)N(Cc1cccs1)Cc1cc2cccc(C)c2[nH]c1=O` (configuration not stated), for which the activation was 54.6% (active).

As for `COc1ccc(Nc2nc(-c3cccnc3)nc3ccccc23)cn1`, the activation is -0.65%.

For `CCNC(=S)N1CCC(c2nc3cc(C)c(C)cc3[nH]2)CC1`, the activation is 84.9% (active).

With `COc1cc(/C=N/Nc2nn3cnnc3c3ccccc23)cc(OC)c1OC`, the activation is 38.4%.

Take `Fc1ccc(Nc2nnns2)cc1`: the activation is -0.19%.

As to `COc1ccc(C(=O)Nc2ccccc2C(=O)N/N=C/c2ccccc2OC)cc1`, the activation was 103% (active).

On to `Clc1ccc(-c2cc(C3CCNCC3)[nH]n2)c(Cl)c1`, for which the activation is -7.18%.

`Cc1ccc(NC(=O)c2cc3ccccc3o2)cc1`: the activation was 25.5%.

For `O=C(COC(=O)c1ccc(O)cc1O)NNC(=O)c1cccs1`, the activation was 0.36%.

As to `CCN(CC)CCN(C(=O)c1ccc(N2C(=O)CCC2=O)cc1)c1nc2cc3c(cc2s1)OCO3`, the activation is 6.01%.

As to `Cc1cccc2cc(CN(Cc3nnnn3Cc3ccccc3)C3CCCC3)c(=O)[nH]c12`, the activation was 12.9%.

For the compound `O=C(NCCCn1ccnc1)Nc1ccc(Cl)cc1Cl`, the activation was 69.2% (active).

Regarding `COc1ccc(OC)c(S(=O)(=O)N2CCCC(C(=O)N3CCC(C(N)=O)CC3)C2)c1` (configuration not stated), the activation is -1.65%.

Regarding `COCCN(CCOC)S(=O)(=O)c1ccc(/C(O)=C(\C#N)c2nc3ccccc3[nH]2)cc1`, the activation is 6.43%.

As for `Cc1cc(=O)oc2c1c(C)nn2-c1ccc(Cl)cc1`, the activation is 58% (active).

For the compound `CC(C)(C)Oc1ccccc1Nc1nc(NCCO)nc(N2CCCC2)n1`, the activation was 53.9% (active).

With `COc1cccc(N(Cc2nnc3n2CCCCC3)C(=O)Nc2ccccc2F)c1`, the activation is 8.31%.

Take `O=[N+]([O-])c1cccc(/C([O-])=C(/C(=S)Nc2ccccc2F)[n+]2ccccc2)c1`: the activation is 49.5% (active).

For the compound `CC(C)c1ccc(NC(=S)NC2CC3C=CC2C3)cc1` (configuration not stated), the activation was 7.48%.

With `CCOC(=O)c1nnn(-c2nonc2-n2cccc2)c1CN1CCC(C(=O)OCC)CC1`, the activation is 0.56%.

Turning to `O=C(NC(=S)Nc1ccccc1N1CCCCC1)c1ccc(F)cc1`, the activation was 19.9%.

Turning to `CCOC(=O)N1CCN(C(=O)CSc2nc(C)nc3c2c(=O)n(C)c(=O)n3C)CC1`, the activation is -2.19%.

For `COC(=O)c1c(NC(=O)CN2C(=O)NC(CCc3ccccc3)C2=O)sc2c1CCCCC2` (configuration not stated), the activation was 6.43%.

Regarding `COc1cccc(NC(=O)Cn2cnc3sc(C)c(S(=O)(=O)N4CCN(C)CC4)c3c2=O)c1`, the activation is 3.14%.

Consider `CCC(=O)Nc1nc2ccccc2n1Cc1ccccc1C`, for which the activation was 2.17%.

For the compound `S=c1[nH]cc(-c2ccc(Cl)cc2)n1-c1ccccc1`, the activation was 6.37%.

Regarding `C/C(=N\Nc1nc(Nc2ccccc2)nc(N2CCOCC2)n1)c1cccs1`, the activation is 56.8% (active).

As for `FC(F)(F)c1cccc(NC(=S)Nc2cccc(Cl)c2)c1`, the activation was 6.14%.
